Source: PubChem BioAssay (NCATS)
Records with an inconclusive call do not appear. Values without a mark were called inactive. Activity calls are given as the source filed them. Calls follow the shape of the dose curve; as a rule, active = well fitted curve in the direction sought with a large enough effect; inconclusive = small, poorly fitted or top-dose-only effect, or effect the other way, or another doubt; inactive = no such curve, though single readings can be large or run the other way. Peptide text beside a SMILES is read from it. * marks the point of attachment. Hexanoyl = CCCCCC(=O)*

Test: Cytotoxicity qHTS for assessment of Hepg2 cells membrane integrity screened against the NCATS CANVASS Library (AID 1347387)
Details: HepG2 LDH release (CytoTox-ONE) fluorescence, 5 h; series mostly up to 46.1 µM
Excerpt: Natural products and their derivatives continue to be wellsprings of nascent therapeutic potential. However, many laboratories have limited resources for biological evaluation, leaving their previously isolated or synthesized compounds largely or completely untested. To address this issue, the Canvass library of natural products was assembled (https://tripod.nih.gov/canvass), in collaboration with academic and industry researchers, for quantitative high-throughput screening (qHTS) across a diverse set of cell-based and biochemical assays. The pure (>85% purity by liquid chromatography/mass spectrometry [LC/MS]) Canvass library of 346 natural products were submitted by 45 academic laboratories and companies around the world. We collected pure natural products to circumvent deconvolution and structure elucidation due to time and resource limitations. The library was formatted into 1536-well plates and evaluated in 50 qHTS (in an 11-pnt concentration series) bioassays with broad scope of disease-relevant mechanisms. The resulting data set from 50 different assays was then systematically analyzed to identify overall trends and specific natural products with interesting biological activities. Reported herein are the results of each individual qHTS and their corresponding assay protocol. The membrane integrity assay is a fluorometric method for estimating the number of nonviable cells. The assay measures the release of lactate dehydrogenase (LDH) from cells with a damaged cellular membrane. The amount of fluorescence is proportional to the number of lysed cells. National Center for Advancing Translational Sciences (NCATS), Rockville, MD National Institute of Health (NIH), Bethesda, Maryland
Membrane Integrity-screen protocol: 1. In black solid-bottom 1536 well plates, 5 uL of HepG2 cell suspension was dispensed using the Multidrop Combi (Thermo Fisher Scientific) at a final concentration of 2000 cells / well (columns 2-48). 2. The assay plates were incubated overnight at 37C, 5% CO2 to allow the cells to acclimate and attach. 3. 23 nL of compounds (in DMSO), vehicle control (DMSO) or control compound were pin transferred into the assay plates using the Kalypsis pin tool (Wako USA) equipped with a 1536 well pin heads, resulting in final concentration of 0.59 nM - 46 uM. 4. The assay plates were further incubated for 5 hr at 37C, 5% CO2. 5. 5 uL of CytoTox-ONE Membrane Integrity Assay reagent was added to the plates using the BioRAPTR dispenser followed by a 10 min room temperature incubation. 6. The fluorescence signal was measured using the EnVision plate reader (PerkinElmer) using a 560 nm excitation and 590 nm emission filters.

**Q.** Which outcome does the source give for `CC(=O)c1c(C)cc2c(c1O)C(=O)c1c(O)cc(O)cc1C2=O` here?
**A.** Its outcome is “inactive”.

**Q.** Which outcome does the source give for `CC(C)=CCC[C@]12c3cc4c(cc3CC[C@@]1(C)[C@H](C)CC[C@@H]2O)[nH]c1ccccc14` here?
**A.** Its outcome is “inactive”.

**Q.** With `C=C1CC[C@@H](Br)C(C)(C)[C@]12CC=C(C)C(=O)C2` as the compound, how does the outcome read?
**A.** Its outcome is “inactive”.

**Q.** Which outcome does the source give for `CO[C@H]1[C@@H](OC(=O)/C(C)=C\[C@@H]2O[C@@H]2[C@H]2O[C@H]2C)[C@H](O)[C@H](OCC23C[C@@H]4[C@H](C)CC[C@H]4C4(C=O)CC2C=C(C(C)C)C34C(=O)O)O[C@@H]1C` (stereo not given in full) here?
**A.** The outcome was “inactive”.

**Q.** With `CC[C@H]1[C@H](C)[C@H](c2cc(OC)c(OC)cc2OC)[C@@H](C)[C@H](c2cc(OC)c(OC)cc2OC)[C@@]12C=C(OC)C(=O)C=C2OC` as the compound, how does the outcome read?
**A.** The outcome was “inactive”.

**Q.** Which outcome does the source give for `C=C1CCC2C(C)(C(=O)O)CCC(CC/C(C)=C/C(=O)NC(CCC(N)=O)C(=O)O)[C@@]2(C)C1` (stereo not given in full) here?
**A.** Its outcome is “inactive”.

**Q.** For `C[C@H](c1cnc(N)[nH]1)c1ccc(O)c2[nH]cc(-c3cnc(-c4c[nH]c5ccccc45)c(=O)[nH]3)c12`, which outcome is on record?
**A.** The outcome was “inactive”.

**Q.** For `C=C1C[C@H]2O[C@@H]3[C@@H]4[C@H](CC[C@@](C)(O)[C@@H]42)[C@H](C)COC3(C)[C@@H](OC(=O)CCCCCCC)CC1=O` (stereo not given in full), which outcome is on record?
**A.** Its outcome is “inactive”.

**Q.** For `CCC(=O)N[C@@H](C[C@H](C)C(Cl)(Cl)Cl)C(=O)N1C(=O)C=C(OC)[C@@H]1C[C@H](C)CCl`, which outcome is on record?
**A.** Its outcome is “inactive”.

**Q.** With `O=Cc1ccc2n1C[C@]1(C[C@H](O)[C@@H](CO)O1)OC2` as the compound, how does the outcome read?
**A.** The outcome was “inactive”.

**Q.** With `CCC(=O)N[C@@H](C[C@H](C)C(Cl)(Cl)Cl)C(=O)N1C(=O)C=C(OC)[C@@H]1CC(C)C` as the compound, how does the outcome read?
**A.** The outcome was “inactive”.

**Q.** For `CCC(C)=C1OC(=O)[C@H](C)[C@H](O)[C@H](Cc2cccnc2)NC(=O)C(NC(=O)c2ncccc2O)C(C)OC1=O` (stereo not given in full), which outcome is on record?
**A.** Its outcome is “inactive”.

**Q.** With `O=C1CCC(=O)N(O)CCCCCNC(=O)CCC(=O)N(O)CCCCCNC(=O)CCC(=O)N(O)CCCCCN1` as the compound, how does the outcome read?
**A.** Its outcome is “inactive”.

**Q.** Which outcome does the source give for `COc1cc2c(cc1OC)[C@@H](c1ccc3c(c1)OCO3)C(C)[C@@H](C)C2=O` (stereo not given in full) here?
**A.** Its outcome is “inactive”.

**Q.** With `C=C1CC[C@@H](O[C@H]2C[C@@](O)([C@H](C)NC(=O)c3[nH]c(C)c(Cl)c3Cl)[C@H](O)[C@@H](C)O2)[C@@H]2C=C[C@H](C)C(/C(O)=C3/C(=O)[C@H](C(C)C)N([C@@H]4O[C@H](C)[C@H](OC(N)=O)[C@H](OC(C)=O)[C@@H]4OC)C3=O)[C@@H]12` (stereo not given in full) as the compound, how does the outcome read?
**A.** Its outcome is “inactive”.

**Q.** With `COC(=O)c1cc2cc3c(c(O)c2c(=O)o1)OC1(CC3)CC2=C(O1)C(=O)c1c(O)c(OC)cc(OC)c1C2=O` (stereo not given) as the compound, how does the outcome read?
**A.** Its outcome is “inactive”.

**Q.** For `O=C(OC[C@H]1O[C@@H](OC(=O)c2cc(O)c(O)c(O)c2)[C@H](OC(=O)c2cc(O)c(O)c(O)c2)[C@@H](OC(=O)c2cc(O)c(O)c(O)c2)[C@@H]1OC(=O)c1cc(O)c(O)c(O)c1)c1cc(O)c(O)c(O)c1`, which outcome is on record?
**A.** The outcome was “inactive”.

**Q.** For `CC(C)=CC[C@H]1C[C@@]2(CC=C(C)C)C(=O)[C@](CC=C(C)C)(C(=O)C(C(=O)c3ccccc3)=C2O)C1(C)C`, which outcome is on record?
**A.** Its outcome is “inactive”.

**Q.** For `O=Cc1ccc2n1C[C@]1(OC2)O[C@H](CO)[C@@H](O)[C@@H]1O`, which outcome is on record?
**A.** Its outcome is “inactive”.

**Q.** Which cytotoxicity (LDH release) does the source give for `COc1ccc([C@@H]2CC(=O)c3c(cc(O)c(C/C=C(\C)CCC=C(C)C)c3O)O2)cc1` here?
**A.** Its cytotoxicity (LDH release) is -0.251 [at 9.19 µM].

**Q.** With `C=C1C[C@H]2O[C@@H]3[C@@H]4[C@H](CC[C@@](C)(O)[C@@H]42)[C@H](C)COC3(C)[C@@H](OC(=O)CCCCCCC)C[C@H]1O` (stereo not given in full) as the compound, how does the outcome read?
**A.** The outcome was “inactive”.

**Q.** For `CCCCCC(=O)N[C@@H](CC(C)C)C(=O)N[C@H](C=O)CCC(=O)O` (Hexanoyl-Leu-Glu-aldehyde), which outcome is on record?
**A.** Its outcome is “inactive”.

**Q.** With `C[C@@]1(CCC(=O)Nc2c(O)ccc(C(=O)O)c2O)C(=O)C=C[C@]23C[C@H]4C[C@H](O[C@@]4(C)C2)C31` (stereo not given in full) as the compound, how does the outcome read?
**A.** The outcome was “inactive”.

**Q.** For `C=C[C@@]1(C)CC[C@@H]([C@H](C)C(=O)/C=C/C(C)(C)O)O1`, which outcome is on record?
**A.** The outcome was “inactive”.

**Q.** Which outcome does the source give for `COc1ccc([C@@H]2c3cc4c(cc3C(=O)C(C)C2C)OCO4)cc1OC` (stereo not given in full) here?
**A.** Its outcome is “inactive”.

**Q.** With `Cc1cc(O)cc2c1C(=O)c1c(O)cc(O)cc1C2=O` as the compound, how does the outcome read?
**A.** Its outcome is “inactive”.

**Q.** For `COc1cc([C@@H]2c3cc4c(cc3C[C@@]3(O[C@@H]5O[C@H](CO)[C@@H](O)[C@H](O)[C@H]5O)COC(=O)[C@H]23)OCO4)cc(OC)c1OC`, which outcome is on record?
**A.** The outcome was “inactive”.

**Q.** For `C[C@@]12CCC[C@@](C)(C(=O)OP(=O)(O)OC[C@H]3O[C@@H](n4cnc5c(N)ncnc54)[C@H](O)[C@@H]3O)[C@H]1C[C@@H](O)[C@@]13C[C@@H](CC[C@@H]21)[C@](C)(O)C3`, which outcome is on record?
**A.** Its outcome is “inactive”.

**Q.** For `C[C@@H]1CC[C@]2(C(=O)O)CC[C@]3(C)C(=C2[C@H]1C)CC[C@@H]1[C@@]2(C)CC[C@H](O)C(C)(C)[C@@H]2CC[C@]13C`, which outcome is on record?
**A.** Its outcome is “inactive”.

**Q.** With `C/C1=C/[C@@H](C)[C@H](O)C/C=C/CC/C=C/C(=O)O[C@@H]1[C@H](C)C(=O)CCCC1CC(=O)NC(=O)C1` as the compound, how does the outcome read?
**A.** Its outcome is “inactive”.

**Q.** For `COc1cc2ccc(=O)oc2c(O)c1O[C@@H]1O[C@H](CO)[C@@H](O)[C@H](O)[C@H]1O`, which outcome is on record?
**A.** The outcome was “inactive”.

**Q.** Which outcome does the source give for `CC[C@@H]1[C@H](C)[C@H](c2cc(OC)c(OC)cc2OC)[C@@H](C)[C@H](c2cc(OC)c(OC)cc2OC)[C@]12C=C(OC)C(=O)C=C2OC` here?
**A.** Its outcome is “inactive”.

**Q.** For `COC(=O)[C@@]1(C)CCC[C@]2(C)c3cc(OC)ccc3CC[C@@H]12`, which outcome is on record?
**A.** Its outcome is “inactive”.

**Q.** For `CC1(C)CC[C@]2(CO)CC[C@]3(C)C(=CCC4[C@@]5(C)CC[C@H](O)C(C)(C)C5CC[C@]43C)C2C1` (stereo not given in full), which outcome is on record?
**A.** The outcome was “inactive”.

**Q.** With `C=C[C@@](C)(O)CC[C@@H]1[C@@]2(C)CCCC(C)(C)[C@@H]2CC[C@@]1(C)O` as the compound, how does the outcome read?
**A.** Its outcome is “inactive”.

**Q.** For `CC(CCC[C@]1(C)C(=O)C=C[C@@]23C[C@]4(C)O[C@@H](C[C@@H]4[C@H]2O)C31)C(=O)O` (stereo not given in full), which outcome is on record?
**A.** Its outcome is “inactive”.

**Q.** For `C/C1=C/[C@@H](C)[C@H](O)[C@@H](O)/C=C/CC/C=C/C(=O)O[C@@H]1[C@H](C)C(=O)CCCC1CC(=O)NC(=O)C1`, which outcome is on record?
**A.** Its outcome is “inactive”.

**Q.** With `CC(=O)O[C@H]1c2ccccc2-c2c3c(cc4c2[C@@H]1N(C(C)=O)CC4)OCO3` as the compound, how does the outcome read?
**A.** The outcome was “inactive”.

**Q.** Which outcome does the source give for `COc1cc2c(cc1OC)[C@@H](c1ccc3c(c1)OCO3)C(C)C(C)C2=O` (stereo not given in full) here?
**A.** The outcome was “inactive”.

**Q.** With `C=C[C@](Cl)(CBr)CCC=C(C)C` as the compound, how does the outcome read?
**A.** Its outcome is “inactive”.
